Compound activity deposited in PubChem by National Center for Advancing Translational Sciences (NCATS).
POLI inh – DNA polymerase iota (human) inhibition. hit rate 1% among 390,000. AID 588590. Potency, µM (top dose mostly 115 µM), without a hit: at the highest dose activity, negative = inhibition, most hits filed as inhibitors. Q9UNA4. Pol iota fluorescent replication assay, 10 min; also: potency is read from the fitted curve at half-maximal effect
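Fluorescent replication assay read twice, at 0 min and 10 min after adding 50 nM (final) substrate. Enzyme (10 nM) and compounds were first incubated 15 min at room temperature; enzyme-free buffer wells were negative controls.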
POLK inh – blocks human DNA polymerase kappa activity | Q9UBT6 | purified Pol kappa, fluorescent DNA synthesis assay, 10 min | Potency, µM (titrated, usually from 107 µM), without a hit: at the top dose activity, negative = inhibition, hits mostly inhibitors | hit rate 0.53% among 400,000; also: potency is read from the fitted curve at half-maximal effect; % is scaled to controls: 0 for no effect and ±100 for the full control effect
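10 nM Pol kappa was preincubated with compounds for 15 min at room temperature. Reaction started with 50 nM (final) substrate. Fluorescence read kinetically at 0 and 10 min.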
WRN helicase inh – inhibitors of human WRN helicase; Q14191; WRN helicase unwinding, fluorescent forked duplex, kinetic; Potency, µM (series often up to 114 µM), inactives show at the top dose activity change, negative = inhibition, actives largely listed as inhibitors; hit rate 0.46% among 360,000; also: potency is read from the fitted curve at half-maximal effect; % is scaled to controls: 0 for no effect and ±100 for the full control effect; nearly all actives have a fitted effect of over 55% in size
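Screening of the MLSMR collection measured strand separation of a quenched forked DNA duplex (100 nM) by 20 nM WRN with 2 mM ATP, all final. Compounds were preincubated with enzyme 15 min at room temperature.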
PI5P4K alpha inh – PI5P4K alpha (human) kinase inhibition. P48426. PI5P4Kalpha enzyme, ADP-Glo luminescence, 60 min; stronger effect = lower value. max response, %. hit rate 1.2% among 330,000; active = max response of -50% or lower; inconclusive = between -30% and -50%; inactive = -30% or higher; also: value at the top dose of about 77 µM; % is scaled to controls: 0 for no effect and ±100 for the full control effect
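qHTS, 1536-well: enzyme/substrate mix, compound by pin tool, 5 microM ATP final; RT 60 min; ADP-Glo reagents 1 (45 min) then 2 (30 min); luminescence.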
Pol eta inh – inhibitors of human DNA polymerase eta | Q9Y253 | recombinant Pol eta, fluorescent DNA replication assay | Potency, µM (doses to about 114 µM), without a hit: top-dose activity change, negative = inhibition, actives largely listed as inhibitors | hit rate 1.2% among 390,000 | AID 588591; also: potency is read from the fitted curve at half-maximal effect; % is scaled to controls: 0 for no effect and ±100 for the full control effect
Target sequence (Q9Y253 whole entry, looked up): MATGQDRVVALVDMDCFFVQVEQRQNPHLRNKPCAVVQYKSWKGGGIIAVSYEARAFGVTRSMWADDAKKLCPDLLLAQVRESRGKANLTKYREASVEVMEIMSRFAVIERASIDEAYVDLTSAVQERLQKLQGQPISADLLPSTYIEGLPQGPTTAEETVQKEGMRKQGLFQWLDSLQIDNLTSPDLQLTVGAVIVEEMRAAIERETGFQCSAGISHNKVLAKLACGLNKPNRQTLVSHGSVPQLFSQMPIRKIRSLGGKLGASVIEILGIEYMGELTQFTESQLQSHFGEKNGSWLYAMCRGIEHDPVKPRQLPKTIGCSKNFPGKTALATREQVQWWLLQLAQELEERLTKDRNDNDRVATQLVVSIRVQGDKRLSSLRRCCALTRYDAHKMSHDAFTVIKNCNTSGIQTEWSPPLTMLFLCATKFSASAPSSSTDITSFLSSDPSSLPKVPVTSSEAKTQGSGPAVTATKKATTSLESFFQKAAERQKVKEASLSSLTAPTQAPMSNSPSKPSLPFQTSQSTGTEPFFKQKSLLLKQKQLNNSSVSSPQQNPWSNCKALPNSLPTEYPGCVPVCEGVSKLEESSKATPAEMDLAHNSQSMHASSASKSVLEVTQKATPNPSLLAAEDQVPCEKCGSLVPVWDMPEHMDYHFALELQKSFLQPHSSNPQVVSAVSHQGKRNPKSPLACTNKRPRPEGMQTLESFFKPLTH
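Fluorescent replication assay: 50 nM final substrate added after a 15 min room-temperature compound preincubation with 10 nM enzyme. Signal taken at 0 min and again at 10 min.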
POLB inh – inhibitors of human DNA polymerase beta. P06746. Pol beta primer extension/strand displacement, fluorescence kinetic. Potency, µM (titrated, usually from 114 µM), for inactives: top-dose activity change, negative = inhibition, most hits filed as inhibitors. hit rate 1.3% among 340,000. AID 485314; also: potency is read from the fitted curve at half-maximal effect; % is scaled to controls: 0 for no effect and ±100 for the full control effect
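Reaction started by 50 nM substrate onto compound-treated Pol beta (10 nM, 15 min preincubation, room temperature); plates read at 0 min and 10 min. Normalized concentration-effect data fitted by four-parameter Hill equation.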
The depositor's hits bear a star; ? = inconclusive; . = no result given; [ ] = dose if it differs, or a comment. The list is not random: actives were taken first. Their share in the collection is about 2.8%. Unless noted, calls follow the shape of the dose curve; as a rule, active = well fitted curve in the direction sought with a large enough effect; inconclusive = small, poorly fitted or top-dose-only effect, or another doubt; inactive = no such curve, though single readings can be large; an effect the other way counts as inactive or inconclusive.

SMILES	POLI inh	POLK inh	WRN helicase inh	PI5P4K alpha inh	Pol eta inh	POLB inh
CCC(=O)/C=C1/Sc2ccc(OC)cc2N1CCO	71%	-1%	-2%	-51*	-22%	-13%
Cc1ccccc1NC(=O)Nc1nc(C2CCC(=O)N2)cs1 (centres undefined)	.	.	-8%	-9	.	.
Cn1c(SCC(=O)c2cc(Cl)c(Cl)s2)nnc1-c1ccco1	16µM*	32µM*	?	-24	?	20µM*
CC1(C)N([O-])C2=C(CCCC2)[N+]1=O	?	?	-34%	-13	22µM*	25µM*
Cc1cccc(/C=N/NC(=O)c2cc(Br)ccc2OCc2ccccc2)n1	?	-16%	-29%	5	-24%	45µM*
O=c1c(-c2ccc(F)cc2)nc2cnc(N3CCOCC3)nc2n1C1CC1	.	1%[60.1 µM]	.	.	.	.
Cc1cccc(NC(=O)CSc2nnc(-c3ccco3)c(-c3ccco3)n2)c1C	2µM*	32µM*	32µM*	-77*	13µM*	22µM*
O=C(CN1C(=O)NC(c2ccc(F)cc2)C1=O)Nc1ccc2c(c1)OCCO2 (centres undefined)	-10%	-9%	0%	4	0%	.
COc1ccc2[nH]c3c(=O)n(Cc4ccc(C(=O)N5CCC(C(N)=O)CC5)cc4)c(=S)[nH]c3c2c1	7%	-11%	-9%	-59*	-27%	2%
COc1ccc(/C=C2\SC(=S)N(CCC(=O)Nc3cccc(C(=O)O)c3)C2=O)cc1	-6%	-3%	-13%[11.6 µM]	-12	?	?
NS(=O)(=O)c1ccc(O)c(NC(=O)c2ccc([N+](=O)[O-])o2)c1	?	-18%	?	?	?	0%
COC(=O)c1nc(NC(=O)C(C)(C)C)n[nH]1	79µM*	-8%	10%	.	2%	1%
COc1ccccc1/C=C/C(=O)c1cc(Br)ccc1OC(=O)c1ccco1	-6%	-23%	0%	3	4%	.
CC(C)(C)CC(C)(C)SSc1n[nH]c(=S)s1	?	-4%	?	-66*	?	.
Oc1cc2c(c(Cl)c1O)CCNCC2c1ccccc1 (centres undefined)	32µM*	11%[60.1 µM]	-7%[11.6 µM]	?	?	?
Cc1cc(NC(=O)CCn2c(=O)c3cccn3c3cccnc32)ccc1Br	9%	3%	.	.	-11%	-2%
O=C(/C=C/c1cccc([N+](=O)[O-])c1)c1ccc([N+](=O)[O-])o1	?	4%	-24%	?	?	.
CC1=NN(c2ccccc2)C(=O)/C1=C/c1ccc[nH]1	-5%	-12%	-9%	4	-18%	9%
CCc1cc(CNC(=O)C2CCC(=O)N(Cc3ccccc3F)C2)on1 (centres undefined)	.	.	17%	2	-13%	.
COc1cc(/C=C/CO)ccc1O[C@@H]1O[C@H](CO)[C@@H](O)[C@H](O)[C@H]1O	28%	23%	6%	2	-3%	.
C=C(C)C(=O)Nc1cccc(C2=NOC3(C2)C[C@@H](C(N)=O)N(C(=O)c2ccc(OC)cc2)C3)c1 (some centres undefined)	7.1µM*	14µM*	?	?	2.8µM*	2.8µM*
Cc1ccc(C(=O)CSc2nccn2-c2ccccc2)cc1	-6%	-7%	-6%	5	-16%	56µM*
O=C1/C(=C/c2cccc(O)c2)SC(=S)N1CC1CCCO1 (centres undefined)	28%	5%	0%	3	-18%	6%
N/C(=C\C(=O)c1cc(Cl)ccc1O)C(Cl)(Cl)Cl	?	0%	0%	1	50µM*	13%
C#CCOCCOCCOCCNc1nc(N2CCN(C(=O)[C@H](Cc3cc4ccccc4[nH]3)n3cc([C@@H](N)CC(C)C)nn3)CC2)nc(N2CCN(C(=O)[C@H](Cc3cc4ccccc4[nH]3)n3cc([C@@H](N)CC(C)C)nn3)CC2)n1	?	-3%	-19%	?	-3%	28µM*
Oc1ccccc1N1CCN(c2ccc3ccccc3n2)CC1	79%	-6%	-3%	-14	-3%	-11%
CC(C)NC(=O)N1[C@H](c2cccs2)[C@@H](C)C(=O)[C@@H](C)[C@@H]1c1cccs1	24%	-12%	.	.	-4%	1%
O=C(OCc1cc(=O)n2c(n1)sc1ccccc12)c1ccc(O)cc1	-5%	-10%	-5%	-6	?	10µM*
